Screening results (PubChem BioAssay)
p53 reactivator: qHTS assay for re-activators of p53 using a Luc reporter. H1299 p53-A138V BP100-luciferase reporter, luminescence, 24 h. Potency, µM (titrated, usually from 92.2 µM), actives largely listed as activators. actives 0.063% (n = 320,000). AID 504706, 2011; also: nearly all actives have a fitted effect of over 45% in size
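H1299 (p53-null), stable ts p53-A138V + BP100-Luc; 1000 cells/well, Opti-MEM/10% FBS; cpd 4 pt, 1:5; 24 h, 37 deg C, 5% CO2; detection reagent 10 min RT; luminescence.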
Six1-Eya2 blk: qHTS Assay for Inhibitors of the Six1/Eya2 Interaction; Homeobox protein SIX1 (Homo sapiens) + Protein phosphatase EYA2 (Homo sapiens), …; AlphaScreen GST-Six1/His-Eya2 binding, biochemical; active compounds read low; activity change, % (test concentration not listed); actives 0.56% (n = 360,000); AID 651725, 2012; in the data active = activity change below about -65%; inconclusive = mostly about -30% to -63%
Target sequence (O00167 whole entry, looked up): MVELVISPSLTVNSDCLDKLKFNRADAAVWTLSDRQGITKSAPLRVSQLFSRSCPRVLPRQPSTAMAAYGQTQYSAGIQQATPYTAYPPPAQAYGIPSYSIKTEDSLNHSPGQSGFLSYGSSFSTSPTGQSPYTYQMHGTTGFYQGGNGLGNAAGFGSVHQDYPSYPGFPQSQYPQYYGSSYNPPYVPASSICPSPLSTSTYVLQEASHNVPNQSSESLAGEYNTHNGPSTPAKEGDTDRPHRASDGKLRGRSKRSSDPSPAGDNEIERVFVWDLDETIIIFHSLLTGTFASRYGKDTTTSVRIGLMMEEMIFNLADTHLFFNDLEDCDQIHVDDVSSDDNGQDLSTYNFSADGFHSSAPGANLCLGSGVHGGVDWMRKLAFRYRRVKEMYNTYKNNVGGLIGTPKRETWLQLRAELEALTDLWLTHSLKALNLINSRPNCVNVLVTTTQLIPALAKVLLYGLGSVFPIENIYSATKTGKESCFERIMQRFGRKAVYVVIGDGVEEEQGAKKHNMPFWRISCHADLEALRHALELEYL
Target sequence (Q15475 whole entry, looked up): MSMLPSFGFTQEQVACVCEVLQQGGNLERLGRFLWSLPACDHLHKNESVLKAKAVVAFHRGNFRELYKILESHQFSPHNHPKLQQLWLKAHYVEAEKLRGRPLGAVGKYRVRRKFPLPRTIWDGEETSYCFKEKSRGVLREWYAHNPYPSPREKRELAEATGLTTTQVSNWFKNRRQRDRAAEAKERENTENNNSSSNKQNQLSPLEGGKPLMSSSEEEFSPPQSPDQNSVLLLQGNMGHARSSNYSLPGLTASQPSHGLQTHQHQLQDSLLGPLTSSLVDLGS
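AlphaScreen luminescence read after one hour at 37 °C in darkness. Pin-transferred compounds met GST-Six1 and His-Eya2 protein (5X stock 250 nM/500 nM) plus glutathione donor and Ni-chelate acceptor beads (5X, 50 ug/mL).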
RORg inh: qHTS for inhibitors of ROR gamma transcriptional activity; actives 5.4% (n = 310,000); Nuclear receptor ROR-gamma (Mus musculus), P51450; AID 2551, 2010; Drosophila S2 Gal4-RORgamma UAS-luciferase reporter, 20 h; Potency, µM (highest dose often 53.6 µM), actives largely listed as inhibitors; also: nearly all actives have a fitted effect of over 60% in size
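Schneider cells (Drosophila), stable Gal4 DBD–ROR gamma + UAS-luc; 1 hr cmpd preincubation; Cu2+ induction 700 uM final; 20 hr ambient; luminescence.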
CtBP-E1A inh: qHTS Assay for Inhibitors of the CtBP/E1A Interaction; CtBP / adenovirus E1A interaction (AlphaScreen); AlphaScreen GST-E1A/His-CtBP binding, 1536-well; active compounds read low; activity change, % (test concentration not listed); actives 0.49% (n = 340,000); in the data active = activity change below about -65%; inconclusive = mostly about -30% to -63%
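GST-E1A and His-tagged CtBP (125 nM each as 5X stock) were preincubated with pin-transferred compound for 2 h at 37 °C in the dark, then glutathione donor and nickel acceptor beads were added for 1 h before AlphaScreen reading.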
VP16 counter: VP16 counterscreen qHTS for inhibitors of ROR gamma transcriptional activity | actives 3.5% (n = 310,000) | Drosophila S2 Gal4-VP16 UAS-luciferase, luminescence, 20 h | Potency, µM (titrated, usually from 53.6 µM), actives largely listed as inhibitors;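 also: Gal4-VP16 expression switched on by copper sulfate through the metallothionein promoter; nearly all actives have a fitted effect of over 50% in size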
Large screens that a line does not name were inactive. A selection: hits, their analogues and other compounds. The true share with any hit is near 5.4%. Unless noted, calls follow the shape of the dose curve; as a rule, active = well fitted curve in the direction sought with a large enough effect; inconclusive = small, poorly fitted or top-dose-only effect, or another doubt; inactive = no such curve, though single readings can be large; an effect the other way counts as inactive or inconclusive.

O=C(Nc1ccccn1)c1ccco1	none
CCC(=O)c1ccc(OCc2ccc(C(=O)c3ccccc3)cc2)cc1	RORg inh inconclusive, VP16 counter 7.1µM
COc1ccccc1/C=C\C(=O)NCC(=O)N/N=C/c1ccc(O)cc1O	Six1-Eya2 blk -80, CtBP-E1A inh -74
O=C(N/N=C/c1ccco1)C1(O)c2ccccc2-c2ccccc21	RORg inh inconclusive
C/C(=N\NC(=O)c1ccn(C)n1)c1ccco1	p53 reactivator inconclusive
COc1ccccc1N1CCN(Cc2cc(Br)c(O)c3ncccc23)CC1	Six1-Eya2 blk -92, RORg inh 1.1µM, CtBP-E1A inh -85, VP16 counter 1.4µM
CCOc1ccc(NC(=S)NC23CC4CC(CC(C4)C2)C3)cc1	RORg inh 3.2µM, VP16 counter 2.8µM
COc1ccc2[nH]cc(CCNc3cc(-c4cccc(C#N)c4)ncn3)c2c1	none (no result: p53 reactivator, Six1-Eya2 blk, CtBP-E1A inh)
CCCC(=O)NC(c1ccc(Cl)cc1Cl)c1ccc2cccnc2c1O (stereo unspecified)	Six1-Eya2 blk inconclusive, RORg inh 5.6µM, CtBP-E1A inh -73, VP16 counter 2µM (no result: p53 reactivator)
O=C(Nc1nc2ccccc2s1)c1cc(-c2ccco2)nc2ccccc12	RORg inh inconclusive, VP16 counter 13µM
CC(C)CC(N)c1csc(Nc2ccccn2)n1 (stereo unspecified)	Six1-Eya2 blk -83, CtBP-E1A inh -89 (no result: p53 reactivator, RORg inh, VP16 counter)
Cc1ccc(C(=O)N2CCN(c3ncnc4c(-c5ccccc5)nsc34)CC2)cc1	none (no result: Six1-Eya2 blk, CtBP-E1A inh)
CN(C)c1ccc(NC(=S)NC23CC4CC(CC(C4)C2)C3)cc1	p53 reactivator inconclusive, RORg inh 2µM, CtBP-E1A inh inconclusive, VP16 counter 5µM
C/C(=N\Nc1cccc2cccnc12)c1ccc[nH]1	p53 reactivator inconclusive, RORg inh 3.5µM
COc1cccc(-c2nccc(NCc3cnc(C)cn3)n2)c1	none (no result: p53 reactivator, Six1-Eya2 blk, CtBP-E1A inh)
COc1ccc(OC)c2c1C(=O)C(Cl)=C(Cl)C2=O	RORg inh 5µM, VP16 counter 5µM
[O-]/C(=C(\C(=S)Nc1cccc2ccccc12)[n+]1ccccc1)c1ccc(Cl)s1	RORg inh 20µM, VP16 counter inconclusive
O=C(NNc1cccc(Cl)c1)c1cccnc1Cl	none (no result: CtBP-E1A inh)
CCCC(=O)NC(c1ccc(Cl)cc1)c1ccc2cccnc2c1O (stereo unspecified)	Six1-Eya2 blk -70, RORg inh 2.2µM, CtBP-E1A inh -77, VP16 counter 2.8µM
O=C(/C=C/c1ccccc1[N+](=O)[O-])N1CCN(C(=O)c2ccco2)CC1	none
O=c1c2sccc2[nH]c(=S)n1Cc1ccccc1	RORg inh 1.8µM, VP16 counter 2.8µM
COc1coc(C(O)C[N+](=O)[O-])cc1=O (stereo unspecified)	none
O=C(NCCCN1CCOCC1)C1Cc2c(ccc3ccccc23)O1 (stereo unspecified)	none
C/C(CC(=O)NCc1ccccc1)=N\NC(N)=S	RORg inh 10µM
CC(C)c1ccc(/C=C/C(=O)Nc2nncs2)cc1	p53 reactivator inconclusive, RORg inh 13µM
COC(=O)C(=O)C/C(=N/Nc1ncnc2ccccc12)c1ccc(Cl)cc1	p53 reactivator inconclusive, Six1-Eya2 blk inconclusive, RORg inh 11µM, CtBP-E1A inh inconclusive, VP16 counter inconclusive
COc1ccc(-c2csc(NC(=S)NC(=O)/C=C/c3ccco3)n2)cc1OC	RORg inh 7.9µM, VP16 counter 14µM
Cn1cccc1C(=O)N1CCC2(CC1)CCN(c1ccccc1)CC2	none (no result: p53 reactivator, Six1-Eya2 blk, CtBP-E1A inh)
COc1ccc(-c2cc(C(=O)NN)[nH]n2)cc1	p53 reactivator inconclusive, VP16 counter inconclusive
CCC(=O)c1ccc(OCCn2cnc3ccccc32)cc1	none
Cc1[nH]c(=O)c(C(=O)/C=C/c2ccccc2F)c2c1CCCC2	RORg inh 5.6µM, VP16 counter 5.6µM
O=C(Nc1ccncc1)Nc1cccc(C(F)(F)F)c1	RORg inh inconclusive
Cc1cccc(C)c1NC(=O)c1c(-c2ccccc2)noc1C	RORg inh 10µM
Cc1sc2ncnc(NCc3ccccc3)c2c1C	VP16 counter 17.8µM
O=C(O)C1(c2ccccc2)CCN(S(=O)(=O)c2cccc(Cl)c2)CC1	none
COc1ccc(S(=O)(=O)N(C)C)cc1NC(=O)COC(=O)Cn1cnc2ccccc2c1=O	none (no result: RORg inh, VP16 counter)
c1ccc(CCN(Cc2ccccc2)C2CCN(C3CCCC3)CC2)cc1	none
CCCCC[C@@H]1C=C(C(=O)O)[C@H](c2cccc(C)c2)N1S(=O)(=O)c1ccc(C)cc1	none (no result: RORg inh, VP16 counter)
C=CCNC(=O)/C(C#N)=C/c1ccccc1Cl	none
O=C(/C=C/c1ccc(O)cc1)c1ccc(NC2=C(N3CCCCC3)C(=O)c3ccccc3C2=O)cc1	p53 reactivator inconclusive, RORg inh 0.316µM, VP16 counter inconclusive
C=CCn1c(-c2ccoc2)n[nH]c1=S	RORg inh 11µM, VP16 counter 18µM
CC1CC2C3CCC4=CC(=O)C=C[C@]4(C)[C@@]3(Cl)C(O)C[C@]2(C)C1(OC(=O)c1ccco1)C(=O)CCl (stereo partly specified)	RORg inh 16µM (no result: p53 reactivator, Six1-Eya2 blk, CtBP-E1A inh)
COc1ccc(CCN(Cc2nc3ccccc3c(=O)[nH]2)C(=O)c2ccco2)cc1	RORg inh 13µM, VP16 counter inconclusive
CCOc1cc(-c2noc(N)c2C#N)cc(OCC)c1OCC	RORg inh 11µM, VP16 counter inconclusive
COc1ccc(C(=O)NN/C(C)=C/C(=O)c2ccccc2)cc1	RORg inh 6.3µM, VP16 counter 5µM
CCOC(=O)c1c(-c2ccc(C)o2)csc1NC(=S)NC(=O)c1ccccc1Br	RORg inh 7.9µM, VP16 counter 10µM
COc1ccc(-c2nc(=S)[nH][nH]2)cc1OC	none (no result: CtBP-E1A inh)
N#CCCn1c(=O)c(-c2ccc(F)cc2)nc2cnc(N3CCOCC3)nc21	none (no result: p53 reactivator, Six1-Eya2 blk, CtBP-E1A inh)
COc1ccc(CNC(=O)c2cccc(-c3ccc(C)c4ccccc34)n2)cc1	VP16 counter inconclusive (no result: CtBP-E1A inh)
O=C(O)c1ccc(CSC2CCCCC2)cc1	none
CSc1ccc(CN(C)Cc2nc3ccccc3c(=O)[nH]2)cc1	RORg inh inconclusive, VP16 counter inconclusive (no result: CtBP-E1A inh)
COc1cccc(NC(=S)N2CCN(C(c3ccccc3)c3ccccc3)CC2)c1	RORg inh 4.5µM, VP16 counter 8.9µM
O=c1[nH]c(CSc2nnc(COc3ccccc3)n2-c2ccccc2)nc2ccccc12	RORg inh 12.6µM, VP16 counter inconclusive
C=CCNC(=S)NNC(=O)c1csc(C)c1CC	RORg inh 8.9µM
O=C(Nc1nc2ccc(F)cc2s1)C1CCN(S(=O)(=O)c2cc([N+](=O)[O-])ccc2Cl)CC1	p53 reactivator inconclusive, RORg inh inconclusive, VP16 counter 5µM
CCC[C@@H]1C[C@@]1(CCC)C(NC(=O)c1ccco1)c1ccc(Cl)cc1 (stereo partly specified)	none (no result: p53 reactivator, Six1-Eya2 blk, CtBP-E1A inh)
